Assay outcomes as filed in PubChem.
Shiga toxin inh: A qHTS for Small Molecule Inhibitors of Shiga Toxin | inhibition, % at 38.7 µM | actives 9.2% (n = 290,000) | AID 2315, 2010 | Vero cells, Shiga toxin protein synthesis inhibition reporter; in the data active = inhibition mostly above about 28%, no sharp cut-off; inactive = mostly below about 43%; also: 0% is about no effect
MARV entry inh: qHTS for inhibitors of binding or entry into cells for Marburg Virus; AID 540276, 2011; Potency, µM (top dose mostly 37.8 µM), inactives show at the top dose activity change, negative = inhibition, most hits filed as inhibitors; Marburg virus pseudotyped entry inhibition, cell reporter; actives 1.8% (n = 300,000); calls by dose curve; tested in HEK293 cells; also: potency is read from the fitted curve at half-maximal effect; % is scaled to controls: 0 for no effect and ±100 for the full control effect
Cycloheximide cs: Cycloheximide Counterscreen for Small Molecule Inhibitors of Shiga Toxin. cell reporter, cycloheximide protein synthesis inhibition counterscreen. actives 12% (n = 300,000). max response, %; in the data active = max response mostly above about 13%, no sharp cut-off; inactive = mostly below about 14%; also: read at 38.3 µM for the half of the compounds with a filed dose; 0% is about no effect
LASV entry inh: qHTS for Inhibitors of binding or entry into cells for Lassa Virus; AID 540256, 2011; Lassa virus pseudotype entry inhibition, cell reporter; actives 1.2% (n = 300,000); Potency, µM (series often up to 37.9 µM), for the others: at the top dose activity change, negative = inhibition, usual class: inhibitors; calls by dose curve; tested in HEK293 cells; also: potency is read from the fitted curve at half-maximal effect; % is scaled to controls: 0 for no effect and ±100 for the full control effect; nearly all actives have a fitted effect of over 50% in size
Starred values were filed as active, the others as inactive; ? = inconclusive; / = not tested or not shown; + = active, no number; [ ] = dose if it differs, or a comment. A selection: hits, their analogues and other compounds. The true share with any hit is near 12%.

SMILES	Shiga toxin inh	MARV entry inh	Cycloheximide cs	LASV entry inh
Cc1csc2c(N3CCN(C(=O)c4ccc(C(C)(C)C)cc4)CC3)ncnc12	-5	/	1	/
Cc1occc1C(=O)Nc1cccc(/C=C/C(=O)O)c1	/	-3%[46.1 µM]	/	0%
CC(=O)C1=C(O)C(=O)N(c2ccccn2)C1c1ccc(Cl)cc1 (stereo not given)	66*	3%[46.1 µM]	27*	19%[46.1 µM]
Nn1c(-c2cccc(Br)c2)n[nH]c1=S	-13	9%	-2	3%
c1ccc(C2Nc3ccccc3-c3nc4ccccc4n32)nc1 (stereo not given)	-11	?	-4	?
O=C(NCCN1CCOCC1)c1sc2cc(Cl)ccc2c1Cl	45*	3%[46.1 µM]	17*	?
CC1CCN(CCOc2ccc(Cl)c(Cl)c2)CC1	27	?	3	?
COc1ccc2oc(=O)c(C(=O)Nc3cccc(C(=O)O)c3)cc2c1	/	2.8µM*	/	4%[46.1 µM]
O=Nc1c(-c2c(O)[nH]c3cc(Br)ccc23)[nH]c2ccccc12	30*	?	30*	?
CC(C)(C)c1ccc(C(=O)N2CCCC(c3nc4c(nnn4Cc4cccc(F)c4)c(=O)[nH]3)C2)cc1 (stereo not given)	/	1%[46.1 µM]	/	-22%[46.1 µM]
CC(=O)Nc1ccc(NC(=O)C(C)OC(=O)CCCOc2ccc(Cl)cc2C)cc1 (stereo not given)	/	19%[46.1 µM]	/	?
CCO[C@H](c1cc(OC)cc([N+](=O)[O-])c1OC)[C@H](C)/C=C\CC(=O)OC	/	1%[14.2 µM]	/	/
CN(c1ccccc1)c1nc(N)c([N+](=O)[O-])c(NC2CCCCC2)n1	-1	/	-1	/
Cc1ccc(C)c(-c2nc(Cn3c(=O)cc(-c4ccccc4)c4c(C)nn(C)c43)c(C)o2)c1	/	/	/	12%[46.1 µM]
COC(=O)c1ccc(-c2nc3ccccc3o2)cc1	24	5%	13*	/
COCCCN=C1NN=C(c2cc(C)n(-c3ccccc3)c2C)CS1	62*	-2%[46.1 µM]	34*	-21%[46.1 µM]
O=c1cc(CSc2n[nH]c(-c3ccncc3)n2)nc2sccn12	-16	11%[46.1 µM]	1	11%[46.1 µM]
CC(C)c1ccc2[nH]c3c(c2c1)[C@@H]1CCN2C(=O)CCC[C@H](C3)[C@H]12	35*	/	22*	/
Cc1ccccc1NC(=O)CSc1nnc(Cc2ccccc2)c(=O)n1N	/	27%	/	-19%
N#Cc1ccsc1NC(=O)CSc1ncnc2ccccc12	12	10%	15*	18%
COc1cc(/C=N/Nc2ccccc2C(F)(F)F)ccc1O	69*	/	33*	/
COCc1ccc(C(=O)N2CCCC(Nc3ccc4c(c3)OCCO4)C2)o1 (stereo not given)	11	-3%	4	?
COc1cc(/C=N/NC(=O)c2ccccc2O)ccc1OC(=O)CC1SC(=O)NC1=O (stereo not given)	58*	/	30*	/
CCc1nnc2c(N3CCN(c4cc(Cl)ccc4C)CC3)nc3ccccc3n12	/	/	/	12%[46.1 µM]
Cc1ccccc1NC(=S)NNC(=O)c1ccncc1	12	2%[46.1 µM]	-2	/
SMILES	Shiga toxin inh	MARV entry inh	Cycloheximide cs	LASV entry inh
O=C1c2[nH]nc(-c3ccccc3O)c2C(c2ccc(F)cc2)N1Cc1ccco1 (stereo not given)	-2	?	-3	8.2µM*
Cc1ccc(C)c(CN2CCC(n3nccc3NC(=O)CCCc3ccccc3)CC2)c1	17	/	-1	/
Cc1cccc(S(=O)(=O)Nc2cccc(-c3cn4ccsc4n3)c2)c1	5	?	8	?
O=C(O)c1cnn(-c2nc(-c3ccc(Cl)c(Cl)c3)cs2)c1C(F)(F)F	35	?	19*	9%[46.1 µM]
COc1cc(C(=O)Nc2ccc(NC(=O)C3CCCCC3)nc2)cc(OC)c1OC	1	-2%[46.1 µM]	-5	/
Cc1occc1-c1nnc(SC(C)C(=O)Nc2ccccc2F)o1 (stereo not given)	/	?	/	11µM*
CC(C)CNC(=O)c1ccccc1SCC(=O)NC12CC3CC(CC(C3)C1)C2	-6	-13%	0	?
O=C(Cc1nc2ccccc2[nH]1)c1ccc([N+](=O)[O-])cc1	60*	-9%[46.1 µM]	29*	-25%
Cc1ccc(-c2noc(CN(C3CCCCC3)S(=O)(=O)c3ccc(C)cc3)n2)cc1	/	-25%[46.1 µM]	/	-15%[46.1 µM]
O=C(N/C(=C/c1ccccc1)C(=O)N1CCCCC1)c1ccccc1	51*	5%	96*	3%
CCOC(=O)c1ccccc1NC(=O)CSc1nnnn1C	-3	7%	4	-6%
COc1ccccc1OCC(=O)Nc1ccccn1	27	-11%	27*	?
O=C(CNC(=O)c1cccc(Br)c1)N/N=C/c1ccc[nH]1	12	6.3µM*	5	?
O=C(O)c1ccc(N=Nc2c(O)[nH]c3ccc(Br)cc23)cc1	111*	/	56*	/
CS(=O)(=O)c1ccc2nc(NC(=O)C3CCCO3)sc2c1 (stereo not given)	32	?	1	?
O=C(Nc1nccs1)c1ccc(COc2ccccc2)o1	84*	?	50*	17%
Cc1cccc(Nc2nc(NCc3ccco3)nc(N3CCOCC3)n2)c1	24	2.3µM*	4	?
Cc1cc(C(=O)Nc2cc(C)on2)on1	16	/	-3	/
CN(CC(=O)Nc1ccccc1Br)C(=O)CNC(=O)c1ccc(Oc2ccccc2)cc1	55*	/	60*	/
CN(c1cccc(NC(=O)Nc2cccc(Cl)c2)c1)S(C)(=O)=O	94*	-28%	37*	?
CC(C)(C)NC(=O)c1cnn(-c2ccccc2)c1C1CCN(C(=O)OC(C)(C)C)CC1	/	/	/	-20%[46.1 µM]
Cc1ccc(CNC(=O)C2CCC(=O)N(CCc3ccc(Cl)cc3)C2)cc1 (stereo not given)	85*	25%	46*	14%
COC(=O)C/C=C\[C@@H](C)[C@@H](/C=N\OC[C@@H]1O[C@H](c2ccccc2)C=C[C@@H]1Oc1ccc(OC)cc1)NS(=O)(=O)c1ccc(C)cc1	/	1%[14.2 µM]	/	/
C=CCn1c(C)cc(C(=O)COC(=O)c2ccc(N)c([N+](=O)[O-])c2)c1C	58*	?	55*	?
CCC1(c2ccccc2)SCC(c2ccccc2)=NC1=O (stereo not given)	/	?	/	-24%[46.1 µM]
SMILES	Shiga toxin inh	MARV entry inh	Cycloheximide cs	LASV entry inh
CC1=C(C(=O)Nc2ccccc2C(=O)NCc2ccccc2)SCCO1	-2	4%[46.1 µM]	5	-3%[46.1 µM]
O=C(N/N=C1\CC2CC=CC12)c1ccc(COc2ccccc2)cc1 (stereo not given)	20	37%	10	-3%
COc1ccc(-c2ccccc2)cc1NCc1ccccc1C	46	26%	44*	12%
O=c1[nH]c2ccc(NCc3ccc(OCc4ccccc4Cl)cc3)cc2[nH]1	23	/	23*	/
O=C(Nc1sc(-c2ccccc2)cc1C(=O)O)c1ccccc1	52*	/	35*	/
CCOC(=O)c1c(NC(=O)COc2ccc3ccc(=O)oc3c2)sc(C(=O)N(C)C)c1C	7	?	-1	10%
O=[N+]([O-])c1ccc(O)c(/C=N/Nc2ccc(Cl)nn2)c1	21	0.13µM*	11	?
CC1Cc2ccccc2N1C(=O)CN1CCN(S(=O)(=O)c2cccs2)CC1 (stereo not given)	/	5%	/	-1%
COc1ccc(-c2nc(C)c(CCNC(=O)C(=O)Nc3cccc(F)c3)s2)cc1OC	/	/	/	1%[46.1 µM]
COc1ccc(NC(=O)c2[nH]c(C)c(C(C)=O)c2C)cc1S(=O)(=O)Nc1ccc(Br)cc1	11	?	-2	?
N/C(=N/OC(=O)c1cccc([N+](=O)[O-])c1)c1cccc([N+](=O)[O-])c1	25	?	-6	-1%
O=C(COc1ccc2c(c1)OCO2)Nc1ccccc1F	108*	/	41*	/
Cc1ccc(-n2c(C)cc(/C=N/Nc3ccc([N+](=O)[O-])cn3)c2C)cc1	59*	-8%	39*	-9%
CN(C)c1ccc(C(=O)/C=C/c2ccc(Br)cc2)cc1	58*	14%	23*	-2%
CCc1cccc(CC)c1NC(=O)Cn1nnc2sc3c(c2c1=O)CCCC3	/	24%[46.1 µM]	/	2%[46.1 µM]
